Assay results reported in PubChem BioAssay AID1159580 (chemical genetic matrix, 2015).
Hit rate of the full screen: of about 5,500 compounds, about 2,000 (36%) were called active. Not shown: some 18% with an inconclusive outcome. No stated cut-off is given here; in the data, active means normalized growth mostly below about 0.91 (no sharp cut-off); inconclusive means no clear call, values can overlap the other calls; inactive means mostly above about 0.92. The list shows a part of the results.

Assay: chemical genetic growth profiling, strain panel (AID 1159580);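 further: tested at 20 µM; growth read once vehicle control cultures reached saturation at 30 °C; 1 = growth at the plate median or of vehicle wells; lower values mean less growth of the strain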
Details: S. cerevisiae deletion strains, growth OD

Measured: normalized growth

C=C(C)/C=C1/C=CC(=O)C(C)=C1
inactive: locus YBR229C, strain ROT2, hits give low values 0.99 | locus YOL012C, strain htz1 0.247
active: locus YBR021W, strain FUR4, hits give low values 0.466 | locus YCL029C, strain bik1, hits give low values 0.611 | locus YDL035C, strain GPR1, hits give low values 0.185 | locus YDL074C, strain BRE1, hits give low values 0.26 | locus YDL101C, strain DUN1, hits give low values 0.803 | locus YDL185W, strain tfp1, hits give low values 0.06 | locus YDL192W, strain arf1, hits give low values 0.0749 | locus YDR101C, strain arx1, hits give low values 0.613 | locus YDR162C, strain NBP2, hits give low values 0.208 | locus YDR318W, strain mcm21, hits give low values 0.0733 | locus YDR388W, hits give low values 0.544 | locus YDR502C, strain sam2, hits give low values 0.0764 | locus YEL061C, strain CIN8, hits give low values 0.288 | locus YER110C, hits give low values 0.472 | locus YER155C, strain BEM2, hits give low values 0.27 | locus YER167W, strain BCK2, hits give low values 0.151 | locus YGL078C, strain dbp3, hits give low values 0.0621 | locus YGL086W, strain mad1, hits give low values 0.0823 | locus YGL248W, strain PDE1, hits give low values 0.152 | locus YGR078C, strain PAC10, hits give low values 0.097 | locus YGR135W, strain pre9, hits give low values 0.129 | locus YGR252W, strain gcn5, hits give low values 0.264 | locus YHR079C, strain IRE1 (second series), hits give low values 0.687 | locus YHR094C, strain hxt1, hits give low values 0.088 | locus YHR129C, strain ARP1, hits give low values 0.107 | locus YHR200W, strain rpn10, hits give low values 0.27 | locus YIL066C, strain RNR3, hits give low values 0.458 | locus YIL073C, strain SPO22, hits give low values 0.179 | locus YIL125W, strain kgd1, hits give low values 0.0607 | locus YIR030C, strain dcg1, hits give low values 0.42 | locus YJL095W, strain BCK1, hits give low values 0.375 | locus YJL134W, strain LCB3, hits give low values 0.183 | locus YJL168C, strain set2, hits give low values 0.203 | locus YJL187C, strain SWE1 (second series), hits give low values 0.636 | locus YKL068W, hits give low values 0.0579 | locus YKL085W, strain MDH1 (second series), hits give low values 0.0777 | locus YKL085W, strain MDH1, hits give low values 0.0777 | locus YKL190W, strain CNB1, hits give low values 0.198 | locus YKR001C, strain vps1, hits give low values 0.0676 | locus YLR039C, strain RIC1, hits give low values 0.166 | locus YLR058C, strain SHM2, hits give low values 0.755 | locus YLR102C, strain apc9, hits give low values 0.0756 | locus YLR262C, strain YPT6, hits give low values 0.152 | locus YLR268W, strain sec22, hits give low values 0.076 | locus YLR330W, strain CHS5, hits give low values 0.0909 | locus YLR371W, strain rom2, hits give low values 0.0908 | locus YLR418C, strain cdc73, hits give low values 0.116 | locus YML016C, strain PPZ1, hits give low values 0.228 | locus YML032C, strain rad52, hits give low values 0.7 | locus YML124C, strain tub3, hits give low values 0.174 | locus YMR078C, strain ctf18, hits give low values 0.0861 | locus YMR223W, strain ubp8, hits give low values 0.108 | locus YMR307W, strain GAS1, hits give low values 0.147 | locus YNL067W, strain RPL9B, hits give low values 0.0907 | locus YNL128W, strain TEP1, hits give low values 0.229 | locus YNL233W, strain BNI4, hits give low values 0.188 | locus YNL250W, strain rad50, hits give low values 0.0988 | locus YNL271C, strain bni1, hits give low values 0.0645 | locus YNL298W, strain CLA4, hits give low values 0.06 | locus YNL307C, strain MCK1, hits give low values 0.0748 | locus YNR052C, strain pop2, hits give low values 0.748 | locus YOL006C, strain TOP1, hits give low values 0.202 | locus YOL147C, strain pex11, hits give low values 0.464 | locus YOR061W, strain CKA2, hits give low values 0.449 | locus YOR069W, strain VPS5, hits give low values 0.0688 | locus YOR136W, strain idh2, hits give low values 0.106 | locus YOR144C, strain elg1, hits give low values 0.646 | locus YOR184W, strain ser1, hits give low values 0.0806 | locus YOR316C, strain cot1, hits give low values 0.0831 | locus YPL055C, strain LGE1, hits give low values 0.103 | locus YPR119W, strain clb2, hits give low values 0.0703 | locus YPR141C, strain kar3, hits give low values 0.0832 | locus YPR163C, strain tif3, hits give low values 0.0853 | locus YPR167C, strain met16, hits give low values 0.0692 | strain wtn01, hits give low values 0.0763
